From PubChem
IL1B secr inh – qHTS for Inhibitors of Inflammasome Signaling: IL-1-beta AlphaLISA Primary Screen. activity change, % at 57.5 µM. AID 743279, 2014. THP-1 LPS/ATP IL-1B secretion, AlphaLISA, 16 h; stronger effect = lower value. actives 4.7% (n = 360,000); in the data active = activity change below about -50%; inconclusive = mostly about -30% to -49%; also: % is scaled to controls: 0 for no effect and ±100 for the full control effect
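THP-1 cells pretreated 1 hr with compounds (up to 57.5 uM final), then stimulated with LPS (250 ng/mL final) plus ATP (1.25 mM final); secreted IL-1B measured by AlphaLISA after 16 hr, decreased signal indicating inhibition.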
TDP1 block – qHTS Assay for Inhibitors of Tyrosyl-DNA Phosphodiesterase (TDP1) | recombinant TDP1, AlphaScreen DNA substrate cleavage | Potency, µM (series often up to 130 µM), inactives show top-dose activity change, negative = inhibition, usual class: inhibitors | Tyrosyl-DNA phosphodiesterase 1 (Homo sapiens), Q9NUW8 | actives 0.28% (n = 350,000); also: potency is read from the fitted curve at half-maximal effect; % is scaled to controls: 0 for no effect and ±100 for the full control effect; nearly all actives have a fitted effect of over 40% in size
Target sequence (Q9NUW8 whole entry, looked up): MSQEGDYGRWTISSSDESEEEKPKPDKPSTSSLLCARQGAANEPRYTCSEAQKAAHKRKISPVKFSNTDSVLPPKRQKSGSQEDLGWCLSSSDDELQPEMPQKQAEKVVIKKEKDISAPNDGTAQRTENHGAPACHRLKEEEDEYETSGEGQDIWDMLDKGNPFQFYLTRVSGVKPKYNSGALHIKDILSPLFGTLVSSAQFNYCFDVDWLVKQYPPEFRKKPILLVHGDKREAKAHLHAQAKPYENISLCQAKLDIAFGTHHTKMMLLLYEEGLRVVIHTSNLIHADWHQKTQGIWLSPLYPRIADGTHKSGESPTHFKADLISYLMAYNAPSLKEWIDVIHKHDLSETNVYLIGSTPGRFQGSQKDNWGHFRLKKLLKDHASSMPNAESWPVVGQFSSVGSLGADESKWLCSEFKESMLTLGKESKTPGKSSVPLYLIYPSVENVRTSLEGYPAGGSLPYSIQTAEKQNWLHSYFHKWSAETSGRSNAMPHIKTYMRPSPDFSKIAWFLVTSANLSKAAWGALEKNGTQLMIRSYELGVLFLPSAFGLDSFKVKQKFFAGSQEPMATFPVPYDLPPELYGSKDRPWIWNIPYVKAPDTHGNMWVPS
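Here, a 5' biotin and 3' phosphotyrosine-FITC DNA oligonucleotide reports Tdp1 activity: intact substrate bridges AlphaScreen beads, while cleavage leaves a 3' phosphate and drops signal. All incubations at room temperature.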
DT40 TDP1 CPT – qHTS for Inhibitors of human tyrosyl-DNA phosphodiesterase 1 (TDP1): qHTS in cells in presence of CPT | chicken DT40 Tdp1-/-;hTDP1 cells + 20 nM CPT, ATP luminescence, 48 h | Potency, µM (top dose mostly 46.2 µM), for inactives: at the highest dose activity change, negative = growth inhibition, actives largely listed as inhibitors | actives 12% (n = 420,000); also: potency is read from the fitted curve at half-maximal effect; % is scaled to controls: 0 for no effect and ±100 for the full control effect; nearly all actives have a fitted effect of over 55% in size
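Cell growth measured by CellTiter-Glo luminescence after a minimum 48 h, 37 C compound exposure with 20 nM CPT in Tdp1-knockout DT40 cells stably expressing hTDP1, seeded 400/well; qHTS titration format.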
TGFb SMAD3 inh – qHTS for Inhibitors of TGF-b. HepG2 CAGA-GFP TGF-b/SMAD3 reporter, GFP fluorescence, 18 h; TGF-beta stimulated, 500 pg/mL final. actives 1.2% (n = 410,000). Potency, µM (highest dose often 46.1 µM), inactives show at the top dose activity, negative = inhibition, most hits filed as inhibitors. AID 588855, 2011; also: potency is read from the fitted curve at half-maximal effect; % is scaled to controls: 0 for no effect and ±100 for the full control effect; nearly all actives have a fitted effect of over 65% in size
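TGF-beta reporter screen: HEPG2 CAGA-GFP, 1% FBS, 500 pg/mL TGF-beta final, 18 h; per-cell GFP summed per well; curves fitted and categorized by class.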
HepG2 tox – qHTS for Inhibitors of TGF-b: Cytotox Counterscreen; HepG2 CAGA-GFP viability, ATP luminescence, 18 h; Potency, µM (series often up to 46.1 µM), for the others: top-dose activity change, negative = cytotoxicity, most hits filed as cytotoxic; actives 0.76% (n = 410,000); also: potency is read from the fitted curve at half-maximal effect
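CellTiter-Glo luminescence gave cytotoxicity after 18 hours at 37 degrees C. The cells were HepG2 CAGA-GFP in 1% FBS DMEM, stimulated with 500 pg/mL TGF-beta after compound addition. %Activity was normalised to no-cell wells (complete cell-killing) and DMSO (no toxicity), and curves were fitted and classified.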
TDP1 cell noCPT – qHTS for Inhibitors of human tyrosyl-DNA phosphodiesterase 1 (TDP1): qHTS in cells in absence of CPT; Potency, µM (highest dose often 46.2 µM), for inactives: top-dose activity change, negative = growth inhibition, usual class: inhibitors; AID 686978, 2013; DT40 Tdp1-/- hTDP1 cells, no CPT, ATP luminescence, 48 h; actives 15% (n = 420,000); also: potency is read from the fitted curve at half-maximal effect; % is scaled to controls: 0 for no effect and ±100 for the full control effect; nearly all actives have a fitted effect of over 55% in size
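Camptothecin absent (DMSO only). Human TDP1-complemented DT40 knockout cells, 400 cells/well, 37 °C for minimum 48 hr; ATP measured via CellTiter-Glo, 30 min dark incubation, luminescence.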
* = called active by the depositor; u = inconclusive; x = no result given; [ ] = dose if it differs, or a comment. Compounds with a hit are over-represented: about 19% of the library has one in this group of screens. Unless noted, calls follow the shape of the dose curve; as a rule, active = well fitted curve in the direction sought with a large enough effect; inconclusive = small, poorly fitted or top-dose-only effect, or another doubt; inactive = no such curve, though single readings can be large; an effect the other way counts as inactive or inconclusive.

SMILES | IL1B secr inh | TDP1 block | DT40 TDP1 CPT | TGFb SMAD3 inh | HepG2 tox | TDP1 cell noCPT
CCCn1cnnc1CNC(=O)C1CCC(=O)N(CCCc2ccccc2)C1 (centres undefined) | -6 | 4% | 0% | -22% | 2% | 1%
CC12CCC(=O)N1C(C(=O)Nc1nc3ccc(Cl)cc3s1)CS2 (centres undefined) | -84* | -4%[0.505 µM] | 4% | -26% | -22% | u
Cc1cc(Nc2ccc(Cl)cc2)nc(N)n1 | 22 | 5% | u | -19% | -29% | u
CCOC(=O)C1=CCN(S(=O)(=O)c2ccccc2C)C1c1ccccc1 (centres undefined) | 16 | x | 29µM* | u | -29% | 18µM*
CCc1cc2c(C)ccc(C)c2nc1SCC(=O)Nc1c(C)[nH]c(=O)[nH]c1=O | -5 | -3% | 21µM* | -2% | -3% | u
COc1ccc(Cl)c(-c2cc(C(=O)Nc3ccccc3)[nH]n2)c1 | -51* | x | 23µM* | 5% | -28% | 16µM*
CCC(c1nnnn1Cc1ccco1)N(Cc1cc2cc(C)cc(C)c2[nH]c1=O)CC1CCCO1 (centres undefined) | -24 | 1% | 15µM* | 37% | 2% | 18µM*
O=C(N/N=C/c1cn(-c2cccs2)nc1-c1ccccc1)c1ccccc1Br | u | 3% | 23µM* | -4% | -1% | 23µM*
COc1ccc2c(=O)c3c(=O)n(-c4ccc(C)cc4)c(-c4ccccc4)nc3oc2c1 | x | 0% | x | x | x | x
COc1ccc(Nc2nc3cc(-c4sccc4C)sc3c(=O)n2C)cc1OC | -2 | x | 1.3µM* | u | -16% | 1µM*
COc1ccc2nc(-c3ccccn3)[nH]c2c1 | 0 | 6% | -17% | -19% | -63% | -10%
CS(=O)(=O)Nc1cccc(-c2nc(Nc3ccccc3)c3ccccc3n2)c1 | x | -6%[56.1 µM] | 9.2µM* | x | x | 4.6µM*
COc1cc(-c2noc(C)c2C#CC2(N)CCCCC2)cc(OC)c1OC | -13 | x | u | u | -14% | u
O=C(COc1ccc(Cl)cc1)Nc1ccccc1C(=O)NCc1cccnc1 | -28 | 2% | u | 46% | 117% | 23µM*
N#C/C(=C\c1ccc[nH]1)C(=O)Nc1ccccc1F | 28 | -2% | -12% | u | -16% | 0%
COc1cc(CN2CC(=O)N(c3ccccc3Cl)C2=S)cc(OC)c1OC | -14 | x | 18µM* | 0% | -18% | u
OC[C@@H]1CN(Cc2ccc3c(c2)OCO3)C[C@H](n2cnc3c(NC4CCCC4)ncnc32)O1 | -72* | x | u | 13% | -3% | u
O=C(Nc1ccc(S(=O)(=O)NC2=NCCCCC2)cc1)c1ccc(Cl)c([N+](=O)[O-])c1 | -96* | 3% | u | -27% | -15% | 23µM*
COc1cccc(C2=CC(c3cccc(OC)c3OC(F)F)n3nnnc3N2)c1 (centres undefined) | 2 | 7% | u | -5% | -3% | u
CCC(=O)Nc1c(-c2ccc3ccccc3c2)nc2ccccn12 | 0 | x | -6% | 10% | 13% | 2%
CCn1cc(C(=O)O)c(=O)c2cc(F)c(N3CCN(S(=O)(=O)c4ccc(NC(C)=O)cc4)CC3)cc21 | 0 | x | -27% | -8% | 0% | u
Cc1[nH]n(-c2ccccc2)c(=O)c1C=Nc1cnc2ccccc2c1 | 7 | 6% | u | -22% | -46% | -26%
Cc1cc(O)c(C(c2cccc(Cl)c2)N2CCN(c3ccccc3)CC2)c(=O)n1Cc1ccco1 (centres undefined) | x | 8% | u | 2% | 8% | u
COc1ccc2c(c1)C(C)(Cc1ccc(C(=O)c3ccccc3)cc1)C(=O)N2 (centres undefined) | -2 | x | u | -12% | -19% | u
CC(CCc1ccccc1)NC(=O)c1cccc(F)c1 (centres undefined) | -5 | x | u | 11µM* | -44% | u
SMILES | IL1B secr inh | TDP1 block | DT40 TDP1 CPT | TGFb SMAD3 inh | HepG2 tox | TDP1 cell noCPT
COc1ccc(C(=O)N=C2SC3CS(=O)(=O)CC3N2c2ccc(C(C)=O)cc2)cc1 (centres undefined) | -9 | -10% | 6% | 1% | 11% | 19%
COc1ccc(OC)c(-c2cnc(OC(C)(C)C)nc2OC(C)(C)C)c1 | 72 | 5% | 21µM* | u | -13% | 8.2µM*
Cn1c(C(=O)N2CCN(C(=O)c3ccco3)CC2)cc2c(=O)n(C)c3ccccc3c21 | -28 | 2% | -11% | 3% | 0% | u
Cc1nnc2c(N(C)S(=O)(=O)c3ccccc3)nc3ccccc3n12 | 24 | 2% | -10% | u | -21% | 0%
O=C(O)c1cn(-c2ccccc2)nc1-c1cccnc1 | 4 | 2% | 3% | 15% | -3% | -21%
COc1ccc2nc(NC(=O)C3CC(=O)N(c4ccccc4)C3)sc2c1 (centres undefined) | -57* | 2% | -18% | -2% | -4% | u
O=C(NC1CCCCC1)C(c1ccc2ncccc2c1)N(Cc1cccs1)C(=O)c1cccs1 (centres undefined) | u | 0% | u | -25% | 1% | u
N=C(N)S/C=C\C(=O)O | x | 4% | 16µM* | x | x | 16µM*
CCCCCCCCN1[C@@H](CC(=O)OCC)c2ccc(C(F)(F)F)cc2S1(=O)=O | 4 | x | 13µM* | u | -10% | 26µM*
CC(/C=C/c1ccco1)=N/NC(=O)c1ccccc1Cl | -22 | 3% | 23µM* | -19% | 4% | 16µM*
